# Glioma ERSR ind: qHTS for Inducers of the Endoplasmic Reticulum Stress Response (ERSR) in Human Glioma: qHTS | AID 602332, 2012 | Potency, µM, most hits filed as activators | 420,000 compounds, 0.02% hits | U87-MG GRP78 promoter luciferase reporter, 16 h; further: series mostly up to about 76 µM; nearly all actives have a fitted effect of over 35% in size
#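 Stably transfected U87-MG glioma cells carrying a GRP78-based luciferase sensor; 16 h compound incubation. Luminescence end-point read 10 min after Bright-Glo addition at room temperature.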
# ALOX12 inh: Primary qHTS assay for inhibitors of human arachidonate 12S-lipoxygenase (ALOX12): Round 2 | 580,000 compounds, 1.1% hits | Polyunsaturated fatty acid lipoxygenase ALOX12 (Homo sapiens), P18054 | AID 1671190, 2021 | purified 12hLO, xylenol orange hydroperoxide absorbance | Potency, µM (series often up to 108 µM), most hits filed as inhibitors
#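 Hydroperoxide product was detected by ferrous iron/xylenol orange as the 573 to 405 nm absorbance ratio. Arachidonic acid at 40 uM (final) was turned over for 30 min at room temperature by 150 nM human 12hLO, pH 7.0 Hepes buffer, after 15 min compound preincubation.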
# Anesthetic bind: qHTS Assay for Identification of Novel General Anesthetics | apoferritin/1-aminoanthracene competitive binding, fluorescence | Potency, µM (highest dose often 77.5 µM), actives largely listed as inhibitors | 350,000 compounds, 0.074% hits | AID 485281, 2010; further: nearly all actives have a fitted effect of over 20% in size
# Target sequence (P02791 2-175 limits assumed): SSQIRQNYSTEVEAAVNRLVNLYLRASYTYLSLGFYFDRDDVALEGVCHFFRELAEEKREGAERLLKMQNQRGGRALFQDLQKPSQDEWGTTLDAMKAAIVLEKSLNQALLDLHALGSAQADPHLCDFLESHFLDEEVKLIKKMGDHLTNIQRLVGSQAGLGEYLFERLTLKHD
#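 Apoferritin-based anesthetic binding model; compound displacement of fluorescent 1-AMA measured as endpoint fluorescence after 10 minutes at room temperature, scaled to free-ligand and complex controls.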
# BCR signal inh: qHTS Assay to Find Inhibitors of Chronic Active B-Cell Receptor Signaling; ABC-DLBCL IkBa-CBG/CBR reporter, luminescence ratio, 4 h; Potency, µM (highest dose often 46.1 µM), actives largely listed as inhibitors; 340,000 compounds, 0.05% hits; AID 493014, 2011; active means well fitted inhibition curve with a large enough effect in the signal ratio, with a control signal flat, not every such curve was filed as active; inconclusive means small, poorly fitted or top-dose-only effect, or effect the other way, or a change in a side signal; the % refers to the signal ratio
#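 Compounds up to 46 uM were incubated four hours with TMD8 cells whose green CBG68 luciferase is fused to IkappaBalpha; red CBR luminescence normalised the signal, and concentration-effect curves were fitted to fusion, red and ratio data.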
# Numbers stand for hits; 0 = inactive; ? = inconclusive; - = no result given; ! = a repeat was not active; [ ] = dose if it differs, or a comment. Only some compounds are listed: those with a hit (about 1.1% of all), similar ones and a draw of the others. Unless noted, the call rests on the fitted dose curve; in most records, active means well fitted curve in the direction sought with a large enough effect; inconclusive means small, poorly fitted or top-dose-only effect, or another doubt; inactive means no such curve, though single readings can be large; an effect the other way counts as inactive or inconclusive.
SMILES,Glioma ERSR ind,ALOX12 inh,Anesthetic bind,BCR signal inh
COc1cccc(-c2cccc(-c3nc(C(=O)NCc4ccc5c(c4)OCO5)cc4c3[C@H](CCO)N(S(=O)C(C)(C)C)C4)c2)c1 (some centres not stated),0,28µM,-,-
COc1ccc2cc(Br)ccc2c1CC(=O)N(C)C,0,0,0,0
CC(C)(C)c1ccccc1NC(=S)NC1CCCC1,0,?,0,0
FC(F)(F)c1cccc(NC(=S)NC(c2ccccc2)c2ccccc2)c1,0,35µM,0,0
CC(=O)NC(c1cccs1)c1cc([N+](=O)[O-])c2cccnc2c1O (configuration not stated),0,?,0,0
Cc1sc2c(c1C)CN(C(C)C)CN2C(=O)c1ccccc1,-,6.31µM,-,-
COc1ccccc1/C=C1\SC(=S)N(NS(=O)(=O)c2ccc(C)cc2)C1=O,0,35µM,0,0
O=C(NNC(=O)C1CCCc2ccccc21)c1ccccc1Br (configuration not stated),-,0,-,-
CCc1ccc(-c2c(C)sc(N)c2C#N)cc1,-,28µM,-,-
O=C(Nc1ccc2c(c1)OCCO2)c1cc2cc(Br)ccc2[nH]1,-,14µM,-,-
COc1ccc(N(CC(=O)NCc2ccc(Cl)cc2)S(=O)(=O)c2c(C)nn(C)c2C)cc1,0,40µM,0,0
S=c1[nH]nc(-c2cc(-c3ccccc3)n[nH]2)n1/N=C/C=C/c1ccco1,0,40µM,0,0
Cc1ccc(-c2cn3c(n2)CO[C@@H](CNCc2ccc(Cl)cc2)C3)cc1,-,12.6µM,-,-
Cc1nc(-c2cccs2)c(CC(=O)N2CCN(c3cccc(Cl)c3)CC2)s1,-,0,-,-
CCCc1n[nH]c2c1/C(=N\OCC)CC(C)(C)C2,0,40µM,0,?
CC1(C)O[C@@H]2[C@@H](CO[C@@]3(COS(N)(=O)=O)OC(C)(C)O[C@@H]23)O1,-,0[22.9 µM],0,0
O=S(=O)(c1ccccc1)N1CCN(Cc2ccccc2C(F)(F)F)CC1,0,?,0,0
O=C(O)c1ccccc1-c1cc2ccccc2oc1=O,-,0,-,-
CC1CCN(C(=S)NC(=O)c2ccc(C(C)(C)C)cc2)CC1,0,32µM,0,0
C=CCc1cccc(C=Nc2cc(Br)ccc2O)c1O,0,35µM,0,0
O=C(O)c1ccccc1-c1ccccc1C(=O)Nc1cccc(-c2nc3ccccc3o2)c1,?,11.2µM,0,?
O=C(NC1CCCCC1)N[C@H]1CO[C@H]2[C@@H]1OC[C@@H]2n1nnnc1-c1ccc2c(c1)OCO2,-,45µM,-,-
CCCC/C(C)=N/NC(=S)Nc1ccccc1,-,6.31µM,-,-
CCCCOCCCNS(=O)(=O)c1ccccc1,0,0,0,0
CN1C[C@@H](NC(=O)Nc2ccccc2)C[C@H]1c1nc(-c2ccc(F)cc2)no1,-,0,-,-
SMILES,Glioma ERSR ind,ALOX12 inh,Anesthetic bind,BCR signal inh
O=C(Cn1ncc2ccccc2c1=O)NC1CCCc2c1[nH]c1ccccc21 (configuration not stated),-,28µM,-,-
CCNC(=O)NC(=O)C(C)N(C)Cc1ccco1 (configuration not stated),-,0,-,-
CCOC(=O)C1CCCN(C(=O)c2cc(-c3ccncc3)nc3ccccc23)C1 (configuration not stated),0,0,-,0
Cc1ccc(C)c(NC(=S)N=Nc2c(O)n(C)c3ccc(S(=O)(=O)N4CCOCC4)cc23)c1,0,0,0,?
CCOc1ccc2c(c1)c(N=NC(=N)N)c(O)n2C,0,0,0,?
CC(C)(C)c1ccc(C(=O)OCCN2CCCCC2)cc1,0,0,0,0
C=CCNC(=O)[C@@H]1Cc2cn(CC3CC3)c3cccc(c23)[C@H](CC(C)C)N1,-,0,-,-
COCCNC(=O)/C(C#N)=C/c1ccc(O)cc1,0,0,0,0
Cc1ccc(/C(C#N)=C\c2ccc(N3CCOCC3)o2)cc1,?,12.6µM,0,?
CCC(=O)NC(c1cccs1)c1cc([N+](=O)[O-])c2cccnc2c1O (configuration not stated),0,3.55µM,0,0
COc1ccc(NC(=O)c2cc3c(n2C)CCN(Cc2ccc(F)cc2)C3)cc1,-,18µM,-,-
CC(NC(=O)c1cccs1)c1ccc(Cl)cc1 (configuration not stated),0,0,-,-
C=CCn1c(COc2ccccc2)nc2ccccc21,0,0,70.8µM,0
COC(=O)c1sc(=S)n(-c2cccc(C)c2C)c1N,-,0,-,-
Cc1cc(C)n(CCNC(=O)[C@H]2O[C@@H](n3ccc(N)nc3=O)[C@H](O)[C@@H]2O)n1,0,50µM,-,-
CCOc1ccc(/C=C2\SC(=S)NC2=O)cc1OC,0,0,0,?
COc1ccc(C(=O)Nc2nc3c(s2)C[C@@H]2[C@](C)(CO)[C@H](O)CC[C@@]2(C)[C@@H]3CC(=O)N2CCOCC2)cc1,-,89µM,-,-
S=C(NCc1ccccc1)NNc1nc2ccccc2[nH]1,0,32µM,0,0
CC(=O)c1ccc(NS(=O)(=O)c2ccc(CC(C)C)cc2)cc1,0,0,35.5µM,0
C/C(N)=C(/C#N)C(NC(=O)c1ccco1)(C(F)(F)F)C(F)(F)F,-,0,-,-
CCCCCNC(=O)C(c1cccc2ccccc12)n1c(=O)c(-c2ccco2)nc2ccccc21 (configuration not stated),-,10µM,-,-
COc1ccc(-c2csc(NC3CCCCC3)n2)c(OC)c1,0,?,0,0
COc1ccc(CN(C)Cc2c(O)ccc3ccccc23)cc1,0,10µM,0,0
CCC1CCc2c(sc(NC(=O)c3cccc4ccccc34)c2C#N)C1 (configuration not stated),-,0,-,-
Cc1ccc2nc(C)cc(C(=O)OC(C)C(=O)NC3CCCC3)c2c1 (configuration not stated),-,0,-,-
SMILES,Glioma ERSR ind,ALOX12 inh,Anesthetic bind,BCR signal inh
S=c1[nH]nc(-c2ccccc2)n1/N=C/c1ccc(Cl)cc1,0,22µM,0,0
S=C(NCc1ccncc1)Nc1ccc(Br)cc1,0,?,0,0
COc1ccccc1Oc1c(C)oc2cc(OCC(=O)Nc3cccc(C)c3C)ccc2c1=O,-,0,-,-
Cc1cccc(NC(=S)NC2CCCC2)c1C,0,?,0,0
CC1(C)CC(=O)c2cc(-c3nc(-c4ccc(F)cc4)cs3)c(=O)[nH]c2C1,0,50µM,0,-
Fc1ccc(-c2nc3ccc(Cl)cn3c2Cc2ccccc2C(F)(F)F)cc1,0,0,-,-
CC(=O)OCC1=C(C(=O)O)N2C(=O)C(NC(=O)c3ccc(COc4ccc(Cl)cc4)o3)C2SC1 (configuration not stated),0,39.8µM,0,0
O=C(c1cccc(F)c1)N1CCC2(CC1)CN(C(c1ccccc1)c1ccccc1)C2,0,0,-,-
NC(=NCCCCCCN=C(N)/N=C(\N)Nc1ccc(Cl)cc1)/N=C(\N)Nc1ccc(Cl)cc1,0,31.6µM!,?,?
Cc1cc(NC(=S)N(Cc2ccc(Cl)cc2)Cc2ccc(C(=O)O)cc2)ccc1Cl,0,39.8µM,0,0
CC(C)c1ccc(S(=O)(=O)N2CCC(C(=O)Nc3nccs3)CC2)cc1,-,0,-,-
O=C(Cc1cccs1)N1CCC(Oc2ccccc2)C1 (configuration not stated),-,50µM,-,-
O=C(CCCSc1nc2ccccc2s1)NCc1ccccc1F,-,0,-,-
